# Values joined by “and” are separate entries in the source; they are usually repeats but may differ in a detail not shown here. Identical values can stand only once. Inconclusive results are not listed. Unmarked numbers belong to inactive results. Active and inactive are the calls of the source. The call rests on the fitted dose curve; in most records, active means well fitted cell-killing curve with a large enough effect in the repeat runs; inconclusive means weak or mixed curves, or effect the other way; inactive means flat fitted curve, though single readings scatter.
# Assay: Human pregnane X receptor (PXR) small molecule agonists, qHTS cell viability counter screen (AID 1346977); further: nearly all actives have a fitted effect of over 50% in size
# Conditions: PXR-Luc HepG2 viability, CellTiter-Fluor, 24 h; series mostly up to 92.4 µM; activity change, negative = cytotoxicity: at the top concentration
# Description: U.S. Tox21 Program National Center for Advancing Translational Sciences [NCATS] NIH Chemical Genomics Center [NCGC] U.S. Environmental Protection Agency [EPA] National Institutes of Environmental Health Sciences [NIEHS] National Toxicology Program [NTP] U.S. Food and Drug Administration [FDA] Tox21 Assay Overview: The human pregnane X receptor (hPXR) regulates the expression of several drug metabolizing enzymes and induction of these proteins is a major mechanism for developing drug resistance in cancer. One such key enzyme catalyzing the drug metabolism is cytochrome P450 3A4 (CYP3A4). Changes in CYP3A4 expression affect drug metabolism, thereby reducing the therapeutic efficacy and altering toxicological response to a drug and which finally causes adverse drug interaction. To screen Tox21 libraries for compounds that activate hPXR-mediated CYP3A4 gene expression, PXR-Luc HepG2 cells were used. Also cytotoxicity of the compounds was tested in parallel by measuring the cell viability using CellTiter-Fluor assay system in the same wells.
# Tox21 Assay Protocol Summary: PXR-Luc HepG2 cells were dispensed at 2,000 per well in 5uL of assay medium containing 5% charcoal-stripped FBS into white solid bottom 1536-well plates (Corning Life Sciences, Corning, NY) using a Multidrop Combi (Thermo Scientific, Waltham, MA) dispenser. The assay plates were incubated at 37 C and 5% CO2 for 5hr, and then 23nL of compounds dissolved in DMSO and positive control were transferred using a Pintool station (Wako, San Diego, CA). The assay plates were incubated at 37C and 5% CO2 for 24hr. For cytotoxicity read, after 23hr incubation at 37C, 1uL CellTiter-Fluor reagent (Promega Corporation, Madison, WI) was added to each well of the assay plates using Flying Reagent Dispenser (FRD, Aurora Discovery, San Diego, CA). After 1hr incubation at 37C and 5% CO2, the fluorescence signal was quantified using a ViewLux plate reader (PerkinElmer, Shelton, CT).
# On the % scale 0 is the no-effect control and ±100 the full control effect; potency means the concentration at half of the fitted maximal effect.
SMILES,"activity change, negative = cytotoxicity",Potency
SCc1ccccc1,1.43%,
CCCBr,-8.56%,
O=C(O)C(Cl)(Cl)Br,29%,
CC(C)(C)OOC(C)(C)CCC(C)(C)OOC(C)(C)C,7.04%,
CC(Oc1cccc(Cl)c1)C(=O)O (stereo not given),7.15%,
CC[N+]1(C)CCCC(OC(=O)C(O)(c2ccccc2)c2ccccc2)C1 (stereo not given),-0.847% [at 42.5 µM],
CN(C1CCCCC1)C1CCCCC1,9.52%,
O=C(NC(=O)c1cc(F)c(F)cc1Cl)Nc1cc(F)ccc1N1CCC(C(=O)O)CC1,7.38% [at 42.5 µM],
NC(=O)CF,5.29%,
C[CH2][Hg][S]c1ccccc1C(=O)O,,3.44 µM (active) and 6.68 µM (active)
CCCCCCCCCCCCN=C(N)N,1.51% [at 3.27 µM],
CCCCCCCCCCCC[N+](C)(C)CCOc1ccccc1,,61.1 µM (active)
CCCCC(CC)CO[N+](=O)[O-] (stereo not given),-0.513%,
CC(C)(C)NCC(O)c1ccccc1Cl (stereo not given),-6.42% [at 42.5 µM],
C[C@H]1O[C@H](OC2[C@@H](O)[C@@H](O)C(O)[C@H](O)[C@H]2O)[C@@H](N)C[C@@H]1N=C(N)C(=O)O (stereo not given in full),-0.8%,
O=[N+]([O-])c1cc(Cl)c(Cl)cc1Cl,2.59%,
C=C(Cl)Cl,8.81%,
OC[P+](CO)(CO)CO,-0.26%,
CC(Cc1ccccc1)NCc1ccccc1Cl (stereo not given),3.62% [at 42.5 µM],
CCCCCCCCP(=O)(O)O,17.5%,

SMILES,"activity change, negative = cytotoxicity",Potency
COc1ccc(C(O)(c2cncnc2)C2CC2)cc1 (stereo not given),12.7%,
CCCCNC(=O)OCC#CI,,35.5 µM (active) and 27.3 µM (active)
Cc1cnc(C2=NC(C)(C(C)C)C(=O)N2)c(C(=O)O)c1 (stereo not given),4.6%,
O=C(O)C(O)C(O)C(=O)O (stereo not given),2.65%,
O=CC=O,-0.301%,
CCCCC1C(=O)NC(=O)N(C2CCCCC2)C1=O (stereo not given),10.5% [at 42.5 µM],
C=CCOCC1CO1 (stereo not given),3.23%,
CN(C)N,6.98%,
FC(F)OC(F)(F)C(F)Cl (stereo not given),8.4%,
CCCCCCCCCCCCN(C)C,-0.66%,
O=C(O)COc1cc(Cl)c(Cl)cc1Cl,,inactive
O=C([O-])c1ccccn1.O=C([O-])c1ccccn1.O=C([O-])c1ccccn1.[Cr+3],0.207%,
O=C(Cc1ccccc1)OCCc1ccccc1,0.0604%,
CCC1(CC)C(=O)NC(=O)NC1=O,6.24% [at 42.5 µM],
C=CCOC(=O)C(C)(C)OC(=O)c1cc(-n2c(=O)cc(C(F)(F)F)n(C)c2=O)ccc1Cl,-5.44%,
CCc1ccccc1N,-3.53%,
CCC1(CCC(C)C)C(=O)NC(=O)NC1=O,1.1%,
c1ccc2sc(SNC3CCCCC3)nc2c1,,inactive
CCC(C)(C)O,1.35%,
Nc1ccccc1C(=O)OCCc1ccccc1,,inactive
